The nature of this experiment: basal HepG2 mitochondrial membrane potential changes, profiling panel, cell-based, JC-1 fluorescence, 24 h, 100 nL compound (AID 1167). Further: test concentration not given here. The conditions noted are these: higher = more signal.
Molecule `O=C1C2C=CC(C(O)Cc3ccccc3)N(n3cnnc3)C2C(=O)N1Cc1ccccc1` (stereo unspecified) gave a z-score of -0.532.

In turn, `Cc1ccc(S[C@]2(C(=O)NCCCN(C)C)CC(=O)N(Cc3ccccc3C(F)(F)F)[C@@H]2c2ccc(CO)cc2)cc1` showed a z-score of 1.47.

`COc1cc(C(O)C2C=CC3C(=O)NC(=O)C3N2Nc2ccccn2)cc(OC)c1OC` (stereo unspecified) gave a z-score of -1.2.

With `C=CCNC(=O)[C@H]1[C@@H]2C(=O)O[C@@H](c3ccccc3)[C@@H](c3ccccc3)N2[C@@H](c2ccccc2OCCO)[C@]12C(=O)Nc1ccc(C#CCC(C(=O)OC)C(=O)OC)cc12`, the z-score is -0.64.

For the molecule `COCCOC(=O)N1C(=O)[C@@]2(c3cc(C#CCNC(N)=O)ccc31)[C@H](C(=O)N1CCN(c3ncccn3)CC1)[C@H]1C(=O)O[C@H](c3ccccc3)[C@H](c3ccccc3)N1[C@@H]2c1ccc(OCCO)cc1`, the z-score is -2.07.

As for `CCOC(=O)C[C@H]1[C@H](OC(=O)c2ccc(C(=O)c3ccccc3)cc2)[C@@H](NC(=O)c2ccc3ccccc3c2)c2cc(OCCCO)ccc2N1C(=O)Cc1ccc(OC)cc1`, the z-score came out at 1.32.

`C[C@H]1NC(=O)[C@@]23C(=O)N[C@@H](Cc4ccccc4)C2[C@H](C)[C@@]2(C)O[C@H]2C3/C=C/C/C=C\CNC(=O)[C@@H]2CCCN2C1=O` (stereo partly specified) showed a z-score of -0.0133.

`C=C(CCCC)/C(=C/C[C@@H](OC(=O)c1ccncc1)c1ccc(OCCO)cc1)c1cc(C(=O)OC)ccc1OC` registered a z-score of 2.46.

`CN1C(=O)C2C=CC(C(O)c3ccc([N+](=O)[O-])cc3)N(N3CCCCC3)C2C1=O` (stereo unspecified) had a z-score of -1.24.

`CC(C)C(=C=CC[C@H](O)c1ccc(OCCO)cc1)CCO` yielded a z-score of -1.55.

`C[C@H]1C2[C@H](Cc3ccccc3)NC(=O)[C@]23C(=O)N[C@H](Cc2ccccc2)C(=O)N2CCC[C@H]2C(=O)NC/C=C\C/C=C/C3[C@@H]2O[C@]12C` (stereo partly specified) showed a z-score of 0.725.

For `CN(C)CCCCCCNC(=O)[C@H]1C[C@H]2C(=O)N[C@@H](CCCCN)C(=O)N2[C@H]1c1cccc(OCCO)c1`, the z-score came out at 0.272.

For `C=CCC(OC(C)=O)[C@@H]1[C@@H](N(Cc2cc3ccccc3o2)C(=O)c2cccc3ccccc23)c2cc(OCCCO)ccc2N1C(=O)c1ccc(-c2ccccc2)cc1` (stereo partly specified), the z-score was 3.47.

As for `COC(=O)[C@@]1(Cc2ccc(OC)cc2)[C@H]2c3cc(C(=O)N4CCCC4)n(Cc4ccc(O)c(OC)c4)c3C[C@H]2CN1C(=O)c1ccccc1`, the z-score is 2.27.

As for `COC(=O)[C@@]1(Cc2ccc(OC)cc2)[C@H]2c3cc(C(=O)N4CCCC4)n(Cc4ccc(C)c(F)c4F)c3C[C@H]2CN1C(=O)c1ccccc1`, the z-score was found to be 3.41.

For the molecule `C=CCOC(=O)[C@H]1[C@@H]2C(=O)O[C@@H](c3ccccc3)[C@@H](c3ccccc3)N2[C@@H](c2ccc(OCCOC(=O)[C@@H]3C[C@@H]4C(=O)N[C@@H](CCCCNC(C)=O)C(=O)N4[C@@H]3c3ccc(O)cc3)cc2)[C@]12C(=O)Nc1ccccc12`, the z-score is -1.7.

For the molecule `COC(=O)[C@@]1(Cc2ccc(OC)cc2)[C@H]2c3cc(C(=O)N(C)C)n(Cc4ccc(S(C)(=O)=O)cc4)c3C[C@H]2CN1C(=O)c1ccccc1`, the z-score stood at 3.14.

As for `CC(C)=CCN[C@H](CO)c1ccccc1`, the z-score was -0.416.

On to `COC(=O)[C@@]1(Cc2ccc(F)cc2)[C@H]2c3cc(C(=O)N4CCCC4)n(Cc4ccc(S(C)(=O)=O)cc4)c3C[C@H]2CN1C(=O)c1ccccc1`, for which the z-score turned out to be 2.11.

`COc1ccc(C#Cc2ccc3c(c2)[C@]2(C(=O)N3)[C@H](C(=O)Nc3nc4ccccc4s3)[C@H]3C(=O)O[C@H](c4ccccc4)[C@H](c4ccccc4)N3[C@@H]2c2ccc(O)cc2)cc1` showed a z-score of -3.71.

The molecule `[N-]=[N+]=Nc1ccccc1[C@H]1OC(c2ccc(OCCCO)cc2)=N[C@@]1(CCS(=O)(=O)c1ccccc1)C(N)=O` displayed a z-score of -0.93.

The molecule `CC(C)c1ccc(NN2C(C(O)c3ccc(B(O)O)cc3)C=CC3C(=O)N(c4ccccc4)C(=O)C32)cc1` (stereo unspecified) registered a z-score of -1.75.

The molecule `COC(=O)[C@@]1(Cc2ccc(F)cc2)[C@H]2c3cc(C(=O)N(C)C)n(Cc4ccccc4)c3C[C@H]2CN1C(=O)c1ccccc1` had a z-score of 0.746.

In turn, `[N-]=[N+]=Nc1ccccc1[C@@H]1OC(c2ccc(OCCCO)cc2)=N[C@]1(Cc1ccccc1)C(=O)N1CCOCC1` yielded a z-score of 0.593.

`CN(C)C(=O)[C@]1(Cc2ccccc2N=[N+]=[N-])N=C(c2ccc(OCCCO)cc2)O[C@@H]1c1ccccc1N=[N+]=[N-]` came in with a z-score of 1.53.

For the molecule `CC(C)NC(=O)[C@@]1(c2ccc([N+](=O)[O-])cc2)CC(=O)N(C2CCCCC2)[C@@H]1c1ccc(CO)cc1I`, the z-score came to 1.29.

`COCCOC(=O)N1C(=O)[C@@]2(c3cc(C#Cc4ccc(OC)cc4)ccc31)[C@H](c1ccc(OCCO)cc1)N1[C@H](c3ccccc3)[C@H](c3ccccc3)OC(=O)[C@H]1[C@@H]2C(=O)N1CCN(c2ncccn2)CC1` returned a z-score of 0.548.

In the case of `CCC[C@@H]1C[C@@]1(CCC)[C@@H](NC(=O)c1ccccc1)c1cccc(Cl)c1`, the z-score worked out at 0.909.

On to `[N-]=[N+]=Nc1ccccc1[C@H]1OC(c2ccc(OCCCO)cc2)=N[C@@]1(CCS(=O)(=O)c1ccccc1)C(=O)NCC(O)CO` (stereo partly specified), for which the z-score is -1.16.

For the molecule `O=C1N[C@@H](Cc2ccccc2)C(=O)N2[C@@H]1C[C@@H](C(=O)O)[C@H]2c1cccc(OCCO)c1`, the z-score was 1.3.

In turn, `COc1ccc([Si](C)(C)[C@@H]2[C@@H](CC(=O)N3CCC[C@H]3CO)O[C@]3(C(=O)N(c4ccccc4)c4ccccc43)[C@H]2C)cc1` returned a z-score of 1.29.

Regarding `CC(C)N1C(=O)C[C@@](C(=O)NCC(F)(F)F)(c2ccc([N+](=O)[O-])cc2)[C@H]1c1ccc(CO)cc1`, the z-score turned out to be 0.868.

For the molecule `CN1C(=O)C2C=CC(C(O)C#Cc3ccccc3)N(N3CCCCC3)C2C1=O` (stereo unspecified), the z-score was -0.242.

Molecule `C=C(C)[C@@H]1CC=C(C(O)C2C=CC3C(=O)N(C)C(=O)C3N2Nc2ccccc2)CC1` (stereo partly specified) gave a z-score of -0.9.

`C=CCOC(=O)[C@@H]1[C@H]2C(=O)O[C@H](c3ccccc3)[C@H](c3ccccc3)N2[C@H](c2ccc(OCCOC(=O)[C@@H]3C[C@@H]4C(=O)NCC(=O)N4[C@@H]3c3ccc(O)cc3)cc2)[C@@]12C(=O)Nc1ccc(I)cc12` yielded a z-score of -2.11.

`COC(=O)[C@@]1(Cc2ccc(OC)cc2)[C@H]2c3cc(C(=O)N(C)C)n(CCc4ccccn4)c3C[C@H]2CN1C(=O)c1ccccc1` returned a z-score of -0.0203.

For the origin of these results see PubChem BioAssay.
